This note sets out measurements from ChEMBL document CHEMBL2218924, “A broad activity screen in support of a chemogenomic map for kinase signalling research and drug discovery” (Biochem J, 2013).

The target in assay [1] is T1, Serine/threonine-protein kinase 17A (Homo sapiens) (UniProt Q9UEE5).
T1 sequence (whole entry): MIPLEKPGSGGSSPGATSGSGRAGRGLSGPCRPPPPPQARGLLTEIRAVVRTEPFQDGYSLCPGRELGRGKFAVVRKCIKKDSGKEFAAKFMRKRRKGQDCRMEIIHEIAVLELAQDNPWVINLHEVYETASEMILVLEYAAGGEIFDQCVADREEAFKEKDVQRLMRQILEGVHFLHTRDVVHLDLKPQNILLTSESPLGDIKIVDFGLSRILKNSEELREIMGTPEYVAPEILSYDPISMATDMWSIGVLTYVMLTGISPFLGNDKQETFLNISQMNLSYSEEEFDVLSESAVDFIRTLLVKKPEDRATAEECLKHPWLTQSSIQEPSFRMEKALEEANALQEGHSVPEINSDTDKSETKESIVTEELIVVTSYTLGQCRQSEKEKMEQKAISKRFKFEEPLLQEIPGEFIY
Particulars: at 10 µM.

Assay [2] concerns the target T2, Dual specificity tyrosine-phosphorylation-regulated kinase 2 (Homo sapiens) (UniProt Q92630).
T2 sequence (whole entry): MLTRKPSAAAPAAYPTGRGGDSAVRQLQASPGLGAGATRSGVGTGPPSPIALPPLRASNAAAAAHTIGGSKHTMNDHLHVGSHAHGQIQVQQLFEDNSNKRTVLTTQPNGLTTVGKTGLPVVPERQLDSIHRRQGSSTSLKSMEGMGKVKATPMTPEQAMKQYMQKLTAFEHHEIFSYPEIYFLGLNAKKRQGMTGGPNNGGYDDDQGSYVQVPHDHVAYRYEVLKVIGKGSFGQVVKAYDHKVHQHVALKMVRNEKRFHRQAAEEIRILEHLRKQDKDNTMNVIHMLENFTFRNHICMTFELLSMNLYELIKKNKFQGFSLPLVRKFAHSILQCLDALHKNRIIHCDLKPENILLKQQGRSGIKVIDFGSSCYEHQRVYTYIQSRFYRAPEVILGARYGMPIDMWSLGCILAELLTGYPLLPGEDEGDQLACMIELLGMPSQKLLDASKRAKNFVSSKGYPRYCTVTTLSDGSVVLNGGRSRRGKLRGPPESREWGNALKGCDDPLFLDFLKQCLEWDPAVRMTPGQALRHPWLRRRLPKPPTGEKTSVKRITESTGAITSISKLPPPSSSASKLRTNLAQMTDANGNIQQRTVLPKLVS
Particulars: at 1 µM.

In assay [3] the target is T2, Dual specificity tyrosine-phosphorylation-regulated kinase 2 (Homo sapiens). Particulars: at 10 µM.
For assay [4], the target named is T3, Ephrin type-A receptor 1 (Homo sapiens) (UniProt P21709).
T3 sequence (whole entry): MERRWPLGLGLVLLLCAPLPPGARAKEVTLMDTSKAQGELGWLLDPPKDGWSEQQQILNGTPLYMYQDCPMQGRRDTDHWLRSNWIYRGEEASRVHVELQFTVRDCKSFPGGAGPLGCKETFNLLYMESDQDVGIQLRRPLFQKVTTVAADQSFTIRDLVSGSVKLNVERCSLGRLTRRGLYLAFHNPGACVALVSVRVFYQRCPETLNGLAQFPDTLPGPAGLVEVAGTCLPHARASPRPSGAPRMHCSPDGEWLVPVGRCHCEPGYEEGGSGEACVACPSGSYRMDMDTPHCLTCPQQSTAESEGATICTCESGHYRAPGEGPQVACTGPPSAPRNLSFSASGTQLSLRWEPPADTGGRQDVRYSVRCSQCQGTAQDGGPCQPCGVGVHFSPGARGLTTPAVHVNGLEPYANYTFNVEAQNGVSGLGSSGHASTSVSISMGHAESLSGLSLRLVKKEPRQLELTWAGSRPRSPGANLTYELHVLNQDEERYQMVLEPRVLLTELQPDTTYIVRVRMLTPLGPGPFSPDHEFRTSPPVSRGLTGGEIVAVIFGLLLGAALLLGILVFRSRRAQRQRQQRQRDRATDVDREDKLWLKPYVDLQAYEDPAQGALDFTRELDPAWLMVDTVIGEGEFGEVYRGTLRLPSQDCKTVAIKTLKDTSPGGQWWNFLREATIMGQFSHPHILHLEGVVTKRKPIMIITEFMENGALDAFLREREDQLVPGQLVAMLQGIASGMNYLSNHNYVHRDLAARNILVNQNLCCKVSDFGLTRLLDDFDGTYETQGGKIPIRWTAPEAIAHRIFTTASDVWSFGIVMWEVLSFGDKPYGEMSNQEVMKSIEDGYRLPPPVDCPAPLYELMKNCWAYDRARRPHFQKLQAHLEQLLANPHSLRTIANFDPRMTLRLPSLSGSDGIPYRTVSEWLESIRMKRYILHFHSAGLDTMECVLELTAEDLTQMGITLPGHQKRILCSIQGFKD
Conditions: at 10 µM.

Assay [5] deals with Ephrin type-A receptor 2 (Homo sapiens) (UniProt P29317). Particulars: at 1 µM.
The target in assay [6] is T4, Ephrin type-A receptor 3 (Homo sapiens) (UniProt P29320).
T4 sequence (whole entry): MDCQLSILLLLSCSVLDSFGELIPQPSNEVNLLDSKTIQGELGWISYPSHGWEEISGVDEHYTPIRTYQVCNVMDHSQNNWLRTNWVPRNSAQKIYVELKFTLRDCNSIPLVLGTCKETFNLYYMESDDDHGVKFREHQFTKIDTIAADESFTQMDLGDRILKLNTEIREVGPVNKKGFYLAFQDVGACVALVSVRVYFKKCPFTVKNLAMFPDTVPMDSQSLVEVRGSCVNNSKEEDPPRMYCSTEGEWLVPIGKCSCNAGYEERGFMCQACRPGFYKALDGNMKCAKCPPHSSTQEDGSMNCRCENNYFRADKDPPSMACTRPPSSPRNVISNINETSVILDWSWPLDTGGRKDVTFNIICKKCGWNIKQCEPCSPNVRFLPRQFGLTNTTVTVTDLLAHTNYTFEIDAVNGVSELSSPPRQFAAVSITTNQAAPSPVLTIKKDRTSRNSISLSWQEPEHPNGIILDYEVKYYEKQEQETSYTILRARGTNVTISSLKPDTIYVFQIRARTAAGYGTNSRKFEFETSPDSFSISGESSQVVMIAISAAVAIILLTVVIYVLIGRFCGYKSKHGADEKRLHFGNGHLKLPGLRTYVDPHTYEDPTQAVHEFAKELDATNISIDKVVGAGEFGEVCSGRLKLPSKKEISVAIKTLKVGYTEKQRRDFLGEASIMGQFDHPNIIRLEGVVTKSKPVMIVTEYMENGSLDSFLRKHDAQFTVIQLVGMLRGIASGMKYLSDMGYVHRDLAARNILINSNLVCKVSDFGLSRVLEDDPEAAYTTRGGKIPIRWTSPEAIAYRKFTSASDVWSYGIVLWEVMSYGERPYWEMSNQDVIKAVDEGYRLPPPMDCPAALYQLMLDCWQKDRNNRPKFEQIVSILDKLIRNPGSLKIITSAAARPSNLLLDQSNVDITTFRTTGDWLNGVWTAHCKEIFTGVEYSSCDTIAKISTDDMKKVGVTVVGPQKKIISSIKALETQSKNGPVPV
Conditions: at 1 µM.

Assay [7] deals with T4, Ephrin type-A receptor 3 (Homo sapiens). Conditions: at 10 µM.
For assay [8], the target named is Ephrin type-A receptor 5 (Homo sapiens) (UniProt P54756). Particulars: at 1 µM.
The target is the same in assay [9]. Particulars: at 10 µM.
Assay [10] addresses Ephrin type-A receptor 7 (Homo sapiens) (UniProt Q15375). Conditions: at 1 µM.
For assay [11] the target is unchanged. Conditions: at 10 µM.
For assay [12], the target named is T5, Ephrin type-A receptor 8 (Homo sapiens) (UniProt P29322).
T5 sequence (whole entry): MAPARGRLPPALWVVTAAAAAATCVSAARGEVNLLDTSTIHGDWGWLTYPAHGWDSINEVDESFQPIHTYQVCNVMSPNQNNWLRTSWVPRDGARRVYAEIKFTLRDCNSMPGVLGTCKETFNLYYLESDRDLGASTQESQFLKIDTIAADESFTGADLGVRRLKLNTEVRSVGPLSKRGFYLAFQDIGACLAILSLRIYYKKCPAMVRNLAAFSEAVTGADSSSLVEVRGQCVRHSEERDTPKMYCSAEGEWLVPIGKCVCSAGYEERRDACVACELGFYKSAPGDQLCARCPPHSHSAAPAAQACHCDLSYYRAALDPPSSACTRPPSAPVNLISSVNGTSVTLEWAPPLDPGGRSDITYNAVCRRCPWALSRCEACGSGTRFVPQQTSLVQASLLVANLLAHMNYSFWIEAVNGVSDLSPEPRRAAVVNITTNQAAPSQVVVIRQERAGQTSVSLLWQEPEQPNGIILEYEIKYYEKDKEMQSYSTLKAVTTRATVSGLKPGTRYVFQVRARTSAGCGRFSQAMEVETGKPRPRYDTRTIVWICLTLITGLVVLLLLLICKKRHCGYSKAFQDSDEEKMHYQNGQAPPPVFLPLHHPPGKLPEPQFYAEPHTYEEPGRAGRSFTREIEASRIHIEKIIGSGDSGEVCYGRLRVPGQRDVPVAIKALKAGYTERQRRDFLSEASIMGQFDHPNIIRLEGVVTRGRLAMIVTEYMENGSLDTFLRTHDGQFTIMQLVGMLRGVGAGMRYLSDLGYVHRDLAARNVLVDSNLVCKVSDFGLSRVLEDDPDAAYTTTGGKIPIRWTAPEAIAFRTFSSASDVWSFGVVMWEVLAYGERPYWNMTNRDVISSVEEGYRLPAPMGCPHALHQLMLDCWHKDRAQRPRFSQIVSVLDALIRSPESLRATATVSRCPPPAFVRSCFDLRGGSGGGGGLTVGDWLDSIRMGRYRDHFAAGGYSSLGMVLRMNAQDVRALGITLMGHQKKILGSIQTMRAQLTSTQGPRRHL
Conditions: at 1 µM.

Assay [13] deals with T5, Ephrin type-A receptor 8 (Homo sapiens). Conditions: at 10 µM.
In assay [14] the target is T3, Ephrin type-A receptor 1 (Homo sapiens). Conditions: at 1 µM.
For assay [15], the target named is T6, Ephrin type-B receptor 1 (Homo sapiens) (UniProt P54762).
T6 sequence (whole entry): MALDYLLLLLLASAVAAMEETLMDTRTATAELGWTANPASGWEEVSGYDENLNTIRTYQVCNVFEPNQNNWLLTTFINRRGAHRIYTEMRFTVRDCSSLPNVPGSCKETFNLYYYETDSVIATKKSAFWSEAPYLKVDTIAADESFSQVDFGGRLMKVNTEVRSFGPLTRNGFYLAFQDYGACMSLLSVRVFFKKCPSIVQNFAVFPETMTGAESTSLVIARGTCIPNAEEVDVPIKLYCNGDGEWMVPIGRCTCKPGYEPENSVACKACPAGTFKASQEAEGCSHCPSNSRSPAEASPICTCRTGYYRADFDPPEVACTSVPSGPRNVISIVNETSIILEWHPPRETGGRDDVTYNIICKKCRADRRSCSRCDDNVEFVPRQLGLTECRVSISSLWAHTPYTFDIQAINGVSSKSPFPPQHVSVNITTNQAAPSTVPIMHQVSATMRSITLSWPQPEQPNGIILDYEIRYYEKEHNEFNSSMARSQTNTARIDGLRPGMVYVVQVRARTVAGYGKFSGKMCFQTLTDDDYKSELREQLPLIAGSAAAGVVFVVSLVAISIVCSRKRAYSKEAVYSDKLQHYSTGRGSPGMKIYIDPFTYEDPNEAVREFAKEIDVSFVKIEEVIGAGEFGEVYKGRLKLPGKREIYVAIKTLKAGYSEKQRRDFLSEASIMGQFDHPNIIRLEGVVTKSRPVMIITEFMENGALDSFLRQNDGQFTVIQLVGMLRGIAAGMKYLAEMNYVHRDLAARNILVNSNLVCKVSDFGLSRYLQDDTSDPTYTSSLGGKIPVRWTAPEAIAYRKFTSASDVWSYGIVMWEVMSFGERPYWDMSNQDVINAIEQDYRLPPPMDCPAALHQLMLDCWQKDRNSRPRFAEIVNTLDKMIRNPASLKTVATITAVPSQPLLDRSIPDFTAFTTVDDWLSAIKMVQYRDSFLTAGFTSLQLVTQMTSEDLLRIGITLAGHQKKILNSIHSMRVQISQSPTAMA
Particulars: at 1 µM.

Assay [16] has as its target Ephrin type-A receptor 2 (Homo sapiens) (UniProt P29317). Conditions: at 10 µM.
The target of assay [17] is Ephrin type-A receptor 4 (Homo sapiens) (UniProt P54764). Particulars: at 1 µM.
The target is the same in assay [18]. Conditions: at 10 µM.

Sequence of Ephrin type-A receptor 7 (Homo sapiens) (Q15375 28-998 limits assumed): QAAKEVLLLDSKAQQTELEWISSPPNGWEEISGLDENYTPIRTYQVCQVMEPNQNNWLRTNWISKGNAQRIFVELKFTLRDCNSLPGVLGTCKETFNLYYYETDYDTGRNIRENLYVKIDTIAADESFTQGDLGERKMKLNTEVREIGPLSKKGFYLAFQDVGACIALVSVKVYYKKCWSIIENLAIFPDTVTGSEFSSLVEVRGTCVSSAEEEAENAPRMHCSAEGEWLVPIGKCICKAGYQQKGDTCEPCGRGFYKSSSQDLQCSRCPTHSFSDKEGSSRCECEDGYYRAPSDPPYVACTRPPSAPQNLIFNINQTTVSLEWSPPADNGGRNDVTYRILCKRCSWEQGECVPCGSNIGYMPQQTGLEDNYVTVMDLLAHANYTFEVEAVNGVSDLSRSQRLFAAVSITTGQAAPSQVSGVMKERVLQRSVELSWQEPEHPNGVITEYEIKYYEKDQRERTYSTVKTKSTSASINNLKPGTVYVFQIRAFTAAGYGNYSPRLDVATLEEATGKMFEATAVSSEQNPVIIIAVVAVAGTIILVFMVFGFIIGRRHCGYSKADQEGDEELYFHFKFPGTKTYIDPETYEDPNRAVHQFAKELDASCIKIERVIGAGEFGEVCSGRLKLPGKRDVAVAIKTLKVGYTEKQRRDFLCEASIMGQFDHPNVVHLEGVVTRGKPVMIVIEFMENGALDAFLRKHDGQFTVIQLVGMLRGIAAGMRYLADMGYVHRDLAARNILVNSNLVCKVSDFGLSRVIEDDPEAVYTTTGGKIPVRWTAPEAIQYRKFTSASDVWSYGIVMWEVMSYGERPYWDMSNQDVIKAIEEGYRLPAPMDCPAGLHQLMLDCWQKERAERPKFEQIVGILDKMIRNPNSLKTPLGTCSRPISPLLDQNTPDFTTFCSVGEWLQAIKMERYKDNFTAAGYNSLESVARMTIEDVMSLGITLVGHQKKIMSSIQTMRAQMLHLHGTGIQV
Sequence of Ephrin type-A receptor 2 (Homo sapiens) (P29317 whole entry): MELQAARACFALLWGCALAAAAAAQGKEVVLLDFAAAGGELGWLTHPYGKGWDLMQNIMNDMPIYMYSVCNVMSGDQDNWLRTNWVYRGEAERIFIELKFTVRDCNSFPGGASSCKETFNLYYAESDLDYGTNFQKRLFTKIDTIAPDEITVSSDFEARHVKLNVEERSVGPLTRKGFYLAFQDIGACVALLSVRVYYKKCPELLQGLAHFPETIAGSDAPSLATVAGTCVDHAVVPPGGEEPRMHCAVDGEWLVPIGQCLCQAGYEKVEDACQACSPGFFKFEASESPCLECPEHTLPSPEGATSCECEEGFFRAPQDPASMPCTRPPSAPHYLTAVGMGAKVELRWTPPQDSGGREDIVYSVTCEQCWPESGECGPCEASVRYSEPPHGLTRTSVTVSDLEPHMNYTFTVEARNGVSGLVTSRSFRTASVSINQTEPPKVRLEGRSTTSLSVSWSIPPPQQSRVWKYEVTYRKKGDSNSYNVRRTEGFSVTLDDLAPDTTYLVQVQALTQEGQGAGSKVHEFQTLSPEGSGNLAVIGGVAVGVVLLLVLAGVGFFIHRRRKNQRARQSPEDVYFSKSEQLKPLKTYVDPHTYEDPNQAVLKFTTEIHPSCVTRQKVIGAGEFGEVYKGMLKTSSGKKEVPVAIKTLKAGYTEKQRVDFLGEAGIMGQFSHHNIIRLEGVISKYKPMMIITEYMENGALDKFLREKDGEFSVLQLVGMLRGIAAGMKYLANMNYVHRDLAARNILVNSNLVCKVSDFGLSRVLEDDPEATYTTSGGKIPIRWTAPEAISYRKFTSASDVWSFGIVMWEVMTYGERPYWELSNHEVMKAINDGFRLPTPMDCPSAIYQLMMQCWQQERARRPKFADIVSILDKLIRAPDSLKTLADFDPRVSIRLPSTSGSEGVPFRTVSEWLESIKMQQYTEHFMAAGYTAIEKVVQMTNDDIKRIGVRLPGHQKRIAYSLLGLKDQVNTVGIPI
Sequence of Ephrin type-A receptor 5 (Homo sapiens) (P54756 whole entry): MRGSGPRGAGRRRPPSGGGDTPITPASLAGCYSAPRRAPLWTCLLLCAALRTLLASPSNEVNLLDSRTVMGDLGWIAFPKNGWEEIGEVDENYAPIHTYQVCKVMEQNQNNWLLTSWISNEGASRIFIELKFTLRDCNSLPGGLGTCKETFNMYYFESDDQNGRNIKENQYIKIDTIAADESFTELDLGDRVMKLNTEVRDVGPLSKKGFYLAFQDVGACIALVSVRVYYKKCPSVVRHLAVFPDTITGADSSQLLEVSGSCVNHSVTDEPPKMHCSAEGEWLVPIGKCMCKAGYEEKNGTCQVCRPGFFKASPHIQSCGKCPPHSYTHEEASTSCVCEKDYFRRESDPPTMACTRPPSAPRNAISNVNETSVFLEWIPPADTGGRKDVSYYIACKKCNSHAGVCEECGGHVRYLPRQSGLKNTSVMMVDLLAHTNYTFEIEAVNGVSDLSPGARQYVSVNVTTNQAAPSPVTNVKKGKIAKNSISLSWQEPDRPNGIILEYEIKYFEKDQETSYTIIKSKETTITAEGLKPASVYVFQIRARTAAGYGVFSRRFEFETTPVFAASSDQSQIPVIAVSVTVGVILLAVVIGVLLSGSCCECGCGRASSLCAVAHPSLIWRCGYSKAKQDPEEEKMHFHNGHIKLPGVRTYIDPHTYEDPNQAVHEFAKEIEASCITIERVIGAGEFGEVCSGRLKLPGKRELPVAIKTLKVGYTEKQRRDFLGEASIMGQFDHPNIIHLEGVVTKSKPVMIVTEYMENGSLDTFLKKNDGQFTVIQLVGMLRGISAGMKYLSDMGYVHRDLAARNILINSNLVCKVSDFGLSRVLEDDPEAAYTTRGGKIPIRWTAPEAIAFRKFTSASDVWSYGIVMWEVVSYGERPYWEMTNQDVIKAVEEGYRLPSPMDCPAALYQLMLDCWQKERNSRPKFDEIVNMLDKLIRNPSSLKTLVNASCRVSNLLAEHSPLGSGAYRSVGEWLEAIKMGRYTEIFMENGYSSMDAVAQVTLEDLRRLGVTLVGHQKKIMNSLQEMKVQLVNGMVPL
Sequence of Ephrin type-A receptor 4 (Homo sapiens) (P54764 whole entry): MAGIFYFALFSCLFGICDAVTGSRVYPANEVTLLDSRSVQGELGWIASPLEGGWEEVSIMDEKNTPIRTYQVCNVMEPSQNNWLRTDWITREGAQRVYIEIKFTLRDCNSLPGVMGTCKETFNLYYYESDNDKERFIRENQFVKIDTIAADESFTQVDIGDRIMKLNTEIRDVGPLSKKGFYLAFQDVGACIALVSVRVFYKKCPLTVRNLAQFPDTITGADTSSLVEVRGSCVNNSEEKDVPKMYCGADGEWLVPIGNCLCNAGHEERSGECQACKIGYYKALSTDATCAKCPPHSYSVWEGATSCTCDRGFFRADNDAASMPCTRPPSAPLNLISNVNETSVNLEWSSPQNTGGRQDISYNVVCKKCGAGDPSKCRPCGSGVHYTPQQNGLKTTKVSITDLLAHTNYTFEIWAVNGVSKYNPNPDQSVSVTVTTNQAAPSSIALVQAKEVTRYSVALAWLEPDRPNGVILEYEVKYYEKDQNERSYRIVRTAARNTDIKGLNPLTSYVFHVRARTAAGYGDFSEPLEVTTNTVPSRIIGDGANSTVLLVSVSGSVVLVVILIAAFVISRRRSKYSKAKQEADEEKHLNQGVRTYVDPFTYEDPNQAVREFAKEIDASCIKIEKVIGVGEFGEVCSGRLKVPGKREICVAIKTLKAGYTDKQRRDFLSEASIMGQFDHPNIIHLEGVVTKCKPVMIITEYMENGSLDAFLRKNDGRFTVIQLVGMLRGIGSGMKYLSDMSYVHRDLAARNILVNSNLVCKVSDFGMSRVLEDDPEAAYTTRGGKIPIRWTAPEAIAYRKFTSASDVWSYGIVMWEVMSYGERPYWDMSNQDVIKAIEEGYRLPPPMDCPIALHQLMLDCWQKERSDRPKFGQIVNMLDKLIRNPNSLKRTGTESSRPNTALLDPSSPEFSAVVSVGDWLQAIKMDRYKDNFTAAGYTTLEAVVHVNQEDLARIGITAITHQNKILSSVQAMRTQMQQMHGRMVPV

In general, residual activity refers to the signal under treatment as a percentage of the control signal. Turning to `O=C1C(Cl)=C(N2C(=O)CCC2=O)C(=O)c2ccccc21`, the residual activity came out at 82% in assay [1]; 100% in assay [2]; 92% in assay [3]; 84% in [4]; 93% in [5]; 85% in assay [6]. For the same compound, the residual activity was determined as 89% in [7]; 119% in [8]; 96% in assay [9]; 99% in assay [10]; 92% in assay [11]; 96% in assay [12]. Besides, in assay [13], the residual activity came out at 92%.
As to `O=C(O)/C=C/c1cc(Br)c(Br)c(Br)c1Br`, the residual activity stood at 39% in assay [1]; 92% in [2]; 38% in assay [3]; 104% in assay [14]; 91% in assay [4]; 101% in [6]. Besides, the residual activity was 79% in assay [7]; 109% in assay [10]; 92% in assay [11]; 100% in assay [12]; 99% in assay [13]; 101% in assay [15].
With `O=C1Nc2ccc(Cl)cc2/C1=C/c1cc(Cl)c(O)c(Cl)c1`, the residual activity amounted to 17% in [1]; 83% in [2]; 70% in assay [3]; 84% in assay [14]; 87% in assay [4]; 99% in assay [5]. The residual activity in assay [16] amounted to 76%; in assay [6] it was 91%; in assay [7], 54%; in assay [17], 99%; in assay [18], 90%; in assay [10] it was 92%. The residual activity in [11] was 71%; in assay [12] it was 90%; in assay [13], 79%; in assay [15], 94%.
